Bcl-XL Bim block: disrupts Bim peptide binding to human Bcl-XL | Q07817 | bead flow cytometry, fluorescence | inhibition, % at 10 µM | 190,000 tested, 0.04% active | AID 1007
Wee1 stabilizer: inhibitors of human Wee1 degradation | P30291 | HeLa Luc-Wee1K328M stability, luciferase luminescence; 100% = proteasome inhibitor MG132 effect | reporter increase, % at 5 µM | 220,000 tested, 1.2% active | AID 1321;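 active means activation above the mean of all tested compounds plus 3 SD, set per screening run, cut at about 8.8% in these data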;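 further: cells exposed to compound for 20 h before luminescence read; 0% = DMSO alone and 100% = MG132 at 30 µM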
Bim-Bcl-W: human Bim-Bcl-W interaction inhibition. bead-based flow cytometry, Bim peptide-Bcl-W binding. inhibition, % at 10 µM. 190,000 tested, 0.02% active;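 further: 0% = bound tracer without compound and 100% = peptide blocker; higher means less fluorescent Bim peptide bound to Bcl-W beads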
Target sequence (Q92843 whole entry, looked up): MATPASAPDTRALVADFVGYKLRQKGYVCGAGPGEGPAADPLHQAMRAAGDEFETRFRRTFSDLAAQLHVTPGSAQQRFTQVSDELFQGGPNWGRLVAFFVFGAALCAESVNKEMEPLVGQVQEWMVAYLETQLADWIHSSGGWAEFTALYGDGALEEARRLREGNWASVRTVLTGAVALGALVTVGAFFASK
Bcl-B Bim block: human Bim-Bcl-B interaction inhibition; AID 951; inhibition, % at 10 µM; bead-based flow cytometry, Bim peptide-Bcl-B binding; 190,000 tested, 0.073% active;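 further: 0% = tracer peptide without compound and 100% = reference inhibitor peptide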
Target sequence (Q9HD36 whole entry, looked up): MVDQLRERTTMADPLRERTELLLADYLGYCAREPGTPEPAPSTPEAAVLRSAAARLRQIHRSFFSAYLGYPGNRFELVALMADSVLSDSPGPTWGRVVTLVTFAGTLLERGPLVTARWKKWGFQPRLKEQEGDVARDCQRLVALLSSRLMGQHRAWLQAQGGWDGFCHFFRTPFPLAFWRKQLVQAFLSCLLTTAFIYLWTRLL
Bim-Bcl-2: human Bim-Bcl-2 interaction inhibition; P10415; Bead-based flow cytometry, Bim peptide-Bcl-2 binding; inhibition, % at 10 µM; 190,000 tested, 0.06% active; in the data active means inhibition above about 40%;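 further: 0% = no compound wells with probe peptide and 100% = reference peptide inhibitor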
Target sequence (P10415 whole entry, looked up): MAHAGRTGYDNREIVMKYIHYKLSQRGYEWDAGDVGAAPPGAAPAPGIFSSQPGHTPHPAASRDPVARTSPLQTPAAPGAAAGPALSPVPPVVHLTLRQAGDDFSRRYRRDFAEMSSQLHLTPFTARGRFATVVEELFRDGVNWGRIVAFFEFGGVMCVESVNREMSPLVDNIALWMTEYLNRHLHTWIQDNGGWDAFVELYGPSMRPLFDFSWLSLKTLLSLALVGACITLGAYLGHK
Bfl-1 Bim block: disrupts Bim binding to human Bfl-1; Q16548; Bead-based flow cytometry, Bim-Bfl-1 binding inhibition; inhibition, % at 10 µM; 190,000 tested, 0.12% active; AID 1008;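 further: 0% = wells without compound plus tracer and 100% = blocker peptide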
Wee1 degr conf: human Wee1 degradation inhibition, confirmation. shares compounds with Wee1 stabilizer. HeLa Luc-Wee1K328M degradation, luminescence; vehicle 0%, proteasome-blocked wells 100%. activation, % at 5 µM. 1,100 tested, 4% active. AID 1410; in the data active means activation above about 8.9%
Numbers without * were called inactive. An excerpt weighted towards active compounds, which were near 1.4% of everything screened. Unless noted, no stated cut-off is given here; in the data, active means inhibition above about 40%.

`Cc1[nH][nH]c(=O)c1C=NCc1cccs1` gave Bcl-XL Bim block -1, Wee1 stabilizer -3, Bim-Bcl-W 0, Bcl-B Bim block -3, Bim-Bcl-2 -4 and Bfl-1 Bim block -4.
For COc1cc(NC(=O)COC(=O)/C=C/c2ccc(OC)c(OC)c2)cc(OC)c1 the results were Bcl-XL Bim block -1, Wee1 stabilizer 1, Bim-Bcl-W 0, Bcl-B Bim block -2, Bim-Bcl-2 -7 and Bfl-1 Bim block -3.
O=C(CSC1=NCCN1)C1COc2ccccc2O1 (stereo not drawn) was read as Bcl-XL Bim block 0, Wee1 stabilizer 12*, Bim-Bcl-W 0, Bcl-B Bim block 1, Bim-Bcl-2 -2, Bfl-1 Bim block -2 and Wee1 degr conf 1.
Screening O=C1NCCCC1C(=O)N/N=C/c1cccc(O)c1 (stereo not drawn) returned Bcl-XL Bim block -4, Wee1 stabilizer 3, Bim-Bcl-W -3, Bcl-B Bim block -5, Bim-Bcl-2 -10 and Bfl-1 Bim block -20.
CC(Oc1ccccc1F)C(=O)NNC(=O)c1cc2ccccc2o1 (stereo not drawn) was read as Bcl-XL Bim block 0, Wee1 stabilizer 0, Bim-Bcl-W 0, Bcl-B Bim block -5, Bim-Bcl-2 -4 and Bfl-1 Bim block -5.
COc1cccc(NC(=O)COc2nc3ccccc3nc2C)c1 was read as Bcl-XL Bim block -6, Wee1 stabilizer 6, Bim-Bcl-W -6, Bcl-B Bim block -11, Bim-Bcl-2 -12 and Bfl-1 Bim block -9.
`Cc1oc(C(C)(C)C)cc1C(=O)N1CCN(C(c2ccccc2)c2ccccc2)CC1` gave Wee1 stabilizer -1.
Screening COC(=O)C1=C(N)Oc2cc(C)n(Cc3cccnc3)c(=O)c2C1c1ccccc1OC (stereo not drawn) returned Bcl-XL Bim block -11, Wee1 stabilizer -1, Bim-Bcl-W -1, Bcl-B Bim block -11, Bim-Bcl-2 -13 and Bfl-1 Bim block -15.
`CCN(CC)CCSc1nc2ccccc2c(=S)n1-c1ccccc1` gave Bcl-XL Bim block -4, Wee1 stabilizer 13*, Bim-Bcl-W -4, Bcl-B Bim block -3, Bim-Bcl-2 -4, Bfl-1 Bim block -3 and Wee1 degr conf 0.
For C#CCOCCOCCOCCNc1nc(N2CCN(C(=O)C([C@@H](C)CC)n3cc(C(N)CC(C)C)nn3)CC2)nc(N2CCN(C(=O)[C@H](CCC(=O)O)n3cc(C(N)CC(C)C)nn3)CC2)n1 (stereo partly drawn) the results were Bcl-XL Bim block -3, Wee1 stabilizer -1, Bim-Bcl-W 0, Bcl-B Bim block -4, Bim-Bcl-2 0 and Bfl-1 Bim block -4.
N/C(=N\OC(=O)c1ccc(=O)n(Cc2ccc(Cl)cc2)c1)c1ccccn1 was read as Bcl-XL Bim block -4, Wee1 stabilizer 11*, Bim-Bcl-W -5, Bcl-B Bim block -4, Bim-Bcl-2 -6, Bfl-1 Bim block -5 and Wee1 degr conf 0.
Fc1ccccc1/C=N/NC(=S)Nc1ccc(Cl)cc1Cl was read as Bcl-XL Bim block 8, Wee1 stabilizer 1, Bim-Bcl-W 3, Bcl-B Bim block 2, Bim-Bcl-2 1 and Bfl-1 Bim block 10.
For Cc1ccc(S(=O)(=O)CCC(=O)OCC(=O)NC(N)=O)cc1 the results were Wee1 stabilizer 14* and Wee1 degr conf 0.
S=c1[nH]nc(-c2ccco2)n1/N=C/c1ccc(Cl)cc1 was read as Bcl-XL Bim block -1, Wee1 stabilizer 13*, Bim-Bcl-W 0, Bcl-B Bim block 6, Bim-Bcl-2 0, Bfl-1 Bim block 1 and Wee1 degr conf 0.
Screening Cc1ccnc(N/N=C/c2ccccc2)n1 returned Bcl-XL Bim block -6, Wee1 stabilizer 17*, Bim-Bcl-W -1, Bcl-B Bim block -4, Bim-Bcl-2 -2, Bfl-1 Bim block -3 and Wee1 degr conf 3.
For COC(=O)c1ccccc1NC(=S)N(Cc1ccc2c(c1)OCO2)Cc1cc2cccc(C)c2[nH]c1=O the results were Bcl-XL Bim block -15, Wee1 stabilizer -2, Bim-Bcl-W -11, Bcl-B Bim block -20, Bim-Bcl-2 -10 and Bfl-1 Bim block -21.
CCOCC(=O)Nc1nc(C)cc(C)n1 was read as Bcl-XL Bim block -5, Wee1 stabilizer 11*, Bim-Bcl-W -3, Bcl-B Bim block -3, Bim-Bcl-2 -2, Bfl-1 Bim block 0 and Wee1 degr conf 1.
`O=c1c2c(ncn2C2CCCC2)n(Cc2ccccc2)c(=O)n1CCOc1ccccc1` gave Bcl-XL Bim block -7, Wee1 stabilizer 14*, Bim-Bcl-W -7, Bcl-B Bim block -9, Bim-Bcl-2 -4, Bfl-1 Bim block -1 and Wee1 degr conf 1.
COc1ccc(NC(=S)Nc2ccccc2C(F)(F)F)cc1 was read as Bcl-XL Bim block -2, Wee1 stabilizer 17*, Bim-Bcl-W 1, Bcl-B Bim block -4, Bim-Bcl-2 -2, Bfl-1 Bim block -1 and Wee1 degr conf 1.
CCOC(=O)c1[nH]c2c(c1-c1ccccc1)C(=O)CC(c1ccc(OCC)cc1)C2 (stereo not drawn) was read as Bcl-XL Bim block 0, Wee1 stabilizer 2, Bim-Bcl-W 2, Bcl-B Bim block 0, Bim-Bcl-2 4 and Bfl-1 Bim block 0.
`Cc1cc(Br)ccc1OCCCCN1CCC(C)CC1` gave Bcl-XL Bim block -4, Wee1 stabilizer 1, Bim-Bcl-W 0, Bcl-B Bim block -4, Bim-Bcl-2 -4 and Bfl-1 Bim block -2.
CC(=O)Cc1cc(O)c2ccccc2c1OC(=O)c1ccccc1 was read as Bcl-XL Bim block -1, Wee1 stabilizer 1, Bim-Bcl-W 2, Bcl-B Bim block -4, Bim-Bcl-2 -6 and Bfl-1 Bim block -3.
CS(=O)(=O)N(Cc1ccccc1)c1ccccc1C(=O)N1CCN(c2ccccc2)CC1 was read as Bcl-XL Bim block 2, Wee1 stabilizer -1, Bim-Bcl-W 6, Bcl-B Bim block -4, Bim-Bcl-2 -4 and Bfl-1 Bim block -6.
Screening O=C(O)CCn1cc(/C=C2\SC(=S)NC2=O)c(-c2ccccc2)n1 returned Bcl-XL Bim block -2, Wee1 stabilizer 13*, Bim-Bcl-W -1, Bcl-B Bim block -2, Bim-Bcl-2 -4, Bfl-1 Bim block -4 and Wee1 degr conf 0.
For N#C/C(C(=O)N1CCOCC1)=C1/SC(Cc2ccccc2Cl)C(=O)N1c1ccccc1 (stereo not drawn) the results were Bcl-XL Bim block -2, Wee1 stabilizer 11*, Bim-Bcl-W -2, Bcl-B Bim block -10, Bim-Bcl-2 2, Bfl-1 Bim block 0 and Wee1 degr conf 0.
Screening COC(=O)c1ccccc1NC(=O)c1c(O)c2c([nH]c1=O)CCCC2 returned Bcl-XL Bim block -6, Wee1 stabilizer -2, Bim-Bcl-W -2, Bcl-B Bim block -8, Bim-Bcl-2 -8 and Bfl-1 Bim block -18.

Screening results deposited in PubChem BioAssay by several laboratories.
